# Measured values from the supplement of paper PMC6555819.
# Tested on: VDR:RXRa (NR concentration 270 nM, RXRa partner concentration 90 nM)
# Experiment: PBM binding z-score (relative to random genomic background probes); higher = stronger binding; sequences stand for … in GC…GCGATTGACAGCGTAGAATGAAGG
# Procedure: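 Protein-binding microarray (Agilent 4x180K custom design, double-stranded 60-nt probes: 5' GC cap, 34-nt variable region, 24-nt constant primer region; full probe sequence given). Purified or IVT nuclear receptor:RXRα heterodimers (3:1 NR:RXRα, mostly 270:90 nM) or homodimers were incubated for 1 h in PBS with 2% milk and no ligand, then detected with Alexa488 antibodies. Fluorescence from o1-orientation probes (~5 replicates averaged) was converted to z-scores against 500 random hg19 background probes. Variable regions are seed direct-repeat (DR0–DR5) sites, all their single-nucleotide variants and half-site ablations.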
row,Sequence,PBM binding z-score
1,CCTCCTGGGCCAAAGGTCATTGATTCCAATGCTC,4.75
2,CCTACTGGGCCATCATGTCATTGATATCAACGTT,0.0429
3,CCTCGGAGGACAACATGAGGTCAGAGCTGCCAGA,2.98
4,CCAGACAGGTGAGAGGGTAACTCAGCCTCGATTA,-0.0785
5,CAGCCTAGGTCAAGGCCAGTATAGGAGGAACGTT,1.3
6,ACAGACAGGTGATGCAGGTAACTCAGGCTATCAT,-0.283
7,AGAATGAGGTTACCAAAGATCGGGGAAACGCTTG,1.3
8,TCTATTAGTTGAAGGGCAACAGACGAGTCCGTTT,1.01
9,CCTTACGGGTCACTAACAGGTTATAGCATTTGGA,3.28
10,TCTTGTAGATCAACAGGAGGTTAAGGAAGATCGA,0.488
11,TTACCAAGGTGAGCTAAGGTCGTTGATCCAACTC,3.13
12,TGAATGAGGTTAAAGATCAGGGGACGTGGCGTCG,1.88
13,CGTCCAAGGTCATAGGAGGTCAGTGACGACAGAT,6.55
14,TCTCGGAGGACACGAAGGTCAGGGCTTTCCAGAG,2.24
15,CAAACTGGGTCACGAAAGGTCAAAGTCGAATGAC,6.96
16,CTCGAAAGGCCGTGCTCAGGTGAGTATACCAAAC,-0.528
17,ATCGAAAGGTCGAGGTGAATATAGAGAAAGGGAA,2.45
18,CCTATTAGTTGACCATAAGGGCAACGGAAGCTCG,0.803
19,GCGACTGGGCCAAAGCAGGTTACCATAAGGTTGG,-0.513
20,CCTAGCAGGCCAGGGTAACTCAAGCATTTCGCTT,-0.743

row,Sequence,PBM binding z-score
1,TAGCCTAGGTCATTCGGGGGCCAGTATAGAAAGC,3.99
2,GCTGCTAGGTCAACTGATGATCAGCTAAAGCTCG,1.38
3,GCTATTAGTTGAGAGGGCAACCGAATGATTCTCG,0.311
4,TCTGCTAGATCAGTTGGTCAGCTAACGAGCTGCC,-0.706
5,ATCTCTAGGGAACCAAGTTCAGTGAATGCCGAAC,2.1
6,GCTAATTGGTCAGTAAAAGGTCACACACCGGTCG,4.07
7,CAGCCTGGGTCAGGGCCAGTATAGGAGGAACGTT,0.152
8,TCGAGTAGGTTAGAGGCATTCAGAATGGCGTCGA,-0.327
9,TGTCAAAGTACAAAGGTAACGTAAGTATCCACAC,0.725
10,CGAACTAGATCAAGGACAGTGAATCTCCGCACGC,-0.37
11,TCTGGTAGATCAAGCAGGTTAAGAAAGCCTGAGT,0.122
12,CCTATTAGTTGACCGTAAGGGCAACCGAAGCTCG,0.821
13,AGAATGAGGTTATTAAGAGCAGGGAATTGCGGTC,2
14,GGAACGAGGGCAACGTTGATAGCATCTGTCGACG,0.229
15,TCTTGTAGATCAACAGGAGGTTGAGAAAGATCGA,-0.025
16,CCTATAAGTTGACCATAAGGGCAACCGAAGCTCG,1.06
17,CTCGAAAGATCGTGCTCAGGTGAGTATACCAAAC,-0.291
18,TGTCAAAGTTCAAAGGTACCGTAAGTATCCACAC,4.41
19,CCGACTGGGGCAAGGTTATCATAACGCACAGCCA,0.0882
20,CGTCCAAGGTCAAGGTCAGCGAAAGAGACTCGAA,4.97
